Tested on: Salmonella enterica serovar Typhimurium 14028s
Test: approximate change in surviving CFU after surface colonization relative to water-only control (log10 CFU/mL change); higher = more surviving bacteria (less inhibition of surface colonization)
Conditions: not stated (Biolog proprietary concentration), surface: plastic 96-well plate, 20-24 h at 25 °C

NCC(=O)N1CCC[C@H]1C(=O)O [Glycyl-L-Proline]
approximate change in surviving CFU (log10) (Biolog plate: PM1, Biolog well: H1): 0.58

OC[C@H]1O[C@H](OC[C@H]2O[C@H](O[C@H]3[C@H](O)[C@@H](O)[C@@H](O)O[C@@H]3CO)[C@H](O)[C@@H](O)[C@@H]2O[C@H]2O[C@H](CO)[C@@H](O)[C@H](O)[C@H]2O)[C@H](O)[C@@H](O)[C@@H]1O [Glycogen]
approximate change in surviving CFU (log10) (Biolog plate: PM2, Biolog well: A8): 0.944

OC[C@@H](O)[C@@H](O)CO [i-Erythritol]
approximate change in surviving CFU (log10) (Biolog plate: PM2, Biolog well: B10): 1.35

C[C@@H](O)[C@H](O)[C@H](O)[C@@H](O)C=O [D-Fucose]
approximate change in surviving CFU (log10) (Biolog plate: PM2, Biolog well: B11): -0.408

OC[C@H]1O[C@@](CO)(O[C@H]2O[C@H](CO)[C@@H](O)[C@H](O)[C@H]2O)[C@@H](O[C@H]2O[C@H](CO)[C@@H](O)[C@H](O)[C@H]2O)[C@@H]1O [D-Melezitose]
approximate change in surviving CFU (log10) (Biolog plate: PM2, Biolog well: C4): 1.16

CO[C@H]1O[C@H](CO)[C@@H](O)[C@H](O)[C@H]1O [a-Methyl-D-Glucoside]
approximate change in surviving CFU (log10) (Biolog plate: PM2, Biolog well: C6): 1.2

O=C(CO)[C@@H](O)[C@@H](O)[C@H](O)CO [D-Tagatose]
approximate change in surviving CFU (log10) (Biolog plate: PM2, Biolog well: D6): 0.859

OC[C@@H](O)[C@H](O)[C@@H](O)CO [Xylitol]
approximate change in surviving CFU (log10) (Biolog plate: PM2, Biolog well: D8): 1.01

CC(=O)N[C@@H](CO)[C@@H](O)[C@H](O)[C@H](O)CO [N-Acetyl-D-Glucosaminitol]
approximate change in surviving CFU (log10) (Biolog plate: PM2, Biolog well: D9): 0.944

CCCCCCCCCC(=O)O [Capric Acid]
approximate change in surviving CFU (log10) (Biolog plate: PM2, Biolog well: E1): -0.88

O=C(CO)[C@@H](O)[C@H](O)[C@@H](O)C(=O)O [5-Keto-D-Gluconic Acid]
approximate change in surviving CFU (log10) (Biolog plate: PM2, Biolog well: E12): 0.708

O=C(O)[C@H](O)[C@@H](O)[C@H](O)[C@H](O)CO[C@H]1O[C@H](CO)[C@H](O)[C@H](O)[C@H]1O [Melibionic Acid]
approximate change in surviving CFU (log10) (Biolog plate: PM2, Biolog well: F3): 0.3

C/C=C/C=C/C(=O)O [Sorbic Acid]
approximate change in surviving CFU (log10) (Biolog plate: PM2, Biolog well: F9): -2.68

O=C(CO)CO [Dihydroxy Acetone]
approximate change in surviving CFU (log10) (Biolog plate: PM2, Biolog well: H9): -4.4

CC(O)C(C)O (stereo not given) [2,3-Butanediol]
approximate change in surviving CFU (log10) (Biolog plate: PM2, Biolog well: H10): -0.708

CC(=O)C(C)O (stereo not given) [3-Hydroxy-2-Butanone]
approximate change in surviving CFU (log10) (Biolog plate: PM2, Biolog well: H12): -0.15

N[C@@H](CS)C(=O)O [L-Cysteine]
approximate change in surviving CFU (log10) (Biolog plate: PM3, Biolog well: A11): 0.88

N[C@@H](Cc1c[nH]c2ccccc12)C(=O)O [L-Tryptophan]
approximate change in surviving CFU (log10) (Biolog plate: PM3, Biolog well: B12): -1.05

N[C@@H](Cc1ccc(O)cc1)C(=O)O [L-Tyrosine]
approximate change in surviving CFU (log10) (Biolog plate: PM3, Biolog well: C1): 0.3

N[C@H](CCC(=O)O)C(=O)O [D-Glutamic Acid]
approximate change in surviving CFU (log10) (Biolog plate: PM3, Biolog well: C6): 0.837

CC(C)[C@@H](N)C(=O)O [D-Valine]
approximate change in surviving CFU (log10) (Biolog plate: PM3, Biolog well: C9): -0.172

NO [Hydroxylamine]
approximate change in surviving CFU (log10) (Biolog plate: PM3, Biolog well: D4): -0.687

CC(=O)N[C@@H]1C(O)O[C@H](CO)[C@@H](O)[C@@H]1O (stereo partly drawn) [N-Acetyl-D-Mannosamine]
approximate change in surviving CFU (log10) (Biolog plate: PM3, Biolog well: F1): 0.15

O=C1NC(=O)C(=O)C(=O)N1 [Alloxan]
approximate change in surviving CFU (log10) (Biolog plate: PM3, Biolog well: G4): -3.16

C[C@H](N)C(=O)NCC(=O)O
approximate change in surviving CFU (log10) (Biolog plate: PM3, Biolog well: H4): -0.322

O=C(CO)[C@@H](O)[C@H](O)[C@H](O)CO [D-Fructose]
approximate change in surviving CFU (log10) (Biolog plate: PM1, Biolog well: C7): 2.4

CC(O)CO (stereo not given) [1,2-Propanediol]
approximate change in surviving CFU (log10) (Biolog plate: PM1, Biolog well: D4): -0.3

OC[C@H]1O[C@@H](O[C@H]2[C@H](O)[C@@H](O)[C@@H](O)O[C@@H]2CO)[C@H](O)[C@@H](O)[C@H]1O [a-D-Lactose]
approximate change in surviving CFU (log10) (Biolog plate: PM1, Biolog well: D9): 1.05

OC[C@H]1O[C@@H](O[C@@H]2[C@@H](CO)OC(O)(CO)[C@H]2O)[C@H](O)[C@@H](O)[C@H]1O (mixture of isomers) [Lactulose]
approximate change in surviving CFU (log10) (Biolog plate: PM1, Biolog well: D10): 1.05

OCC(O)C(O)C(O)CO (stereo not given) [Adonitol]
approximate change in surviving CFU (log10) (Biolog plate: PM1, Biolog well: E9): 1.37

NCC(=O)N[C@@H](CC(=O)O)C(=O)O [Glycyl-L-Aspartic Acid]
approximate change in surviving CFU (log10) (Biolog plate: PM1, Biolog well: F1): 0.929

O[C@H]1[C@H](O)[C@@H](O)[C@H](O)[C@@H](O)[C@H]1O [myo-Inositol]
approximate change in surviving CFU (log10) (Biolog plate: PM1, Biolog well: F3): 0.902

C[C@H](O)[C@@H](N)C(=O)O [D-Threonine]
approximate change in surviving CFU (log10) (Biolog plate: PM1, Biolog well: F4): 0.901

O=C(O)CC(Br)C(=O)O (stereo not given) [Bromo Succinic Acid]
approximate change in surviving CFU (log10) (Biolog plate: PM1, Biolog well: F6): -0.901

CCC(=O)O [Propionic Acid]
approximate change in surviving CFU (log10) (Biolog plate: PM1, Biolog well: F7): -0.987

O=C(O)CC(CC(=O)O)C(=O)O [Tricarballylic Acid]
approximate change in surviving CFU (log10) (Biolog plate: PM1, Biolog well: G2): 1.05

CC(=O)C(=O)O [Pyruvic Acid]
approximate change in surviving CFU (log10) (Biolog plate: PM1, Biolog well: H8): -0.494

O=C(O)[C@H]1OC(O)[C@H](O)[C@@H](O)[C@H]1O (stereo partly drawn) [D-Galacturonic Acid]
approximate change in surviving CFU (log10) (Biolog plate: PM1, Biolog well: H10): 1.09

OC[C@H]1O[C@@H](O[C@H]2[C@H](O)[C@@H](O)[C@H](O[C@H]3[C@H](O)[C@H](O)[C@H](O[C@@H]4[C@H](O)[C@H](O)[C@H](O)O[C@@H]4CO)O[C@@H]3CO)O[C@@H]2CO)[C@@H](O)[C@@H](O)[C@@H]1O [Mannan]
approximate change in surviving CFU (log10) (Biolog plate: PM2, Biolog well: A11): 0.837

OC[C@@H]1OC(O)[C@@H](O)[C@H](O)[C@H]1O (stereo partly drawn) [L-Glucose]
approximate change in surviving CFU (log10) (Biolog plate: PM2, Biolog well: C2): 1.22

— the supplement of paper PMC11738630
